A selection: hits, their analogues and other compounds. The true share with any hit is near 7.9%.
Marburg entry inh: qHTS for inhibitors of binding or entry into cells for Marburg Virus | Marburg virus pseudotyped entry inhibition, cell reporter | Potency, µM (top dose mostly 37.8 µM), actives largely listed as inhibitors | hit rate 1.8% among 300,000 | AID 540276, 2011; calls by dose curve; tested in HEK293 cells
HCV inhibitor: qHTS Assay for Inhibitors of Hepatitis C Virus (HCV); Huh7.5.1 HCVcc-Cre infection, luciferase reporter, 44 h; Potency, µM (series often up to 41.8 µM), hits mostly inhibitors; hit rate 3.4% among 340,000; active = well fitted inhibition curve with a large enough effect; inconclusive = small, poorly fitted or top-dose-only effect, or another doubt; inactive = no such curve, though single readings can be large or run the other way
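Luciferase read-out (15 sec integration) after a 15 min room-temperature substrate step quantifies HCVcc-Cre infection. Cells, 1,000 per well, had compound added 4 h post-plating, then virus at ~0.5 moi, and were cultured 44 h.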
HCMV antiviral: qHTS Assay for inhibitors of the human cytomegalovirus (HCMV); HFF cells, HCMV-luciferase reporter, 72 h; stronger effect = lower value; activity change, negative = inhibition, % at 57.5 µM; hit rate 4.5% among 410,000; in the data active = activity change below about -60%; inconclusive = no clear call, values can overlap the other calls; inactive = above about -39%
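Human foreskin fibroblasts infected with luciferase-reporter HCMV at MOI 1 PFU/cell, compounds at two doses. Luciferase measured 72 h post infection; normalized to buffer-only basal and Salinomycin (10uM) controls.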
LASV entry inh: qHTS for Inhibitors of binding or entry into cells for Lassa Virus. AID 540256, 2011. hit rate 1.2% among 300,000. Potency, µM (series often up to 37.9 µM), most hits filed as inhibitors. Lassa virus pseudotype entry inhibition, cell reporter; calls by dose curve; tested in HEK293 cells; also: nearly all actives have a fitted effect of over 50% in size
FMDV inh: High Throughput Screening for Foot and Mouth Disease Virus Antivirals | FMDV antiviral cell-based qHTS | Potency, µM (top dose mostly 57.9 µM), usual class: inhibitors | hit rate 1.2% among 410,000; calls by dose curve; tested in HEK293T cells; also: read-out not given here; nearly all actives have a fitted effect of over 45% in size
Large screens that a line does not name were inactive.

Nc1ccc2c(c1)OC1(CCCC1)O2	Marburg entry inh inconclusive, HCV inhibitor inconclusive, HCMV antiviral -86, LASV entry inh 16µM, FMDV inh 1.4µM
CCCCCCN(C(=O)CCCCCN1C(=O)NC(c2ccc(C3CCCCC3)cc2)C(C(=O)OCc2ccccc2)=C1C)C(C(=O)NCCCC)c1ccc(OCC(=O)OC)c(C(=O)OC)c1 (stereo not drawn)	none (no result: Marburg entry inh, HCV inhibitor, LASV entry inh, FMDV inh)
CCc1cc2c(c(CC)n1)CCC(=O)N2Cc1ccc(-c2ccccc2-c2nn[nH]n2)cc1	none (no result: Marburg entry inh, HCV inhibitor, HCMV antiviral, LASV entry inh)
Nc1[nH]n2c(=O)cc(-c3ccccc3)nc2c1N=Nc1ccccc1	Marburg entry inh inconclusive, HCMV antiviral -78.7, LASV entry inh inconclusive
CC(C)(C)c1ccc(C(=O)OCC(=O)Nc2cccc(S(=O)(=O)NC3=NCCC3)c2)cc1	none (no result: Marburg entry inh, HCV inhibitor, LASV entry inh)
COc1cccc(CNC(=O)CN2CCCN(Cc3ccccc3)S2(=O)=O)c1	none (no result: HCV inhibitor)
COC(=O)CCCOc1ccc(Cl)cc1Cl	none (no result: Marburg entry inh, HCV inhibitor, HCMV antiviral, LASV entry inh)
CC12CCCC[C@@H]1CCC1C2CCC2(C)C1CC[C@@]2(O)CNCCO (stereo partly drawn)	LASV entry inh inconclusive (no result: HCMV antiviral)
COc1ccc(S(=O)(=O)Nc2cccc(-c3ccc(N4CCC(C)CC4)nn3)c2)c(OC)c1	none (no result: Marburg entry inh, HCV inhibitor)
O=C1/C(=C\c2cccc(O)c2)SC(=S)N1Cc1ccccc1	HCMV antiviral -74 (no result: Marburg entry inh, LASV entry inh)
CCn1cc(C(=O)NCCc2ccc(OC)c(OC)c2)c(=O)c2cc(S(=O)(=O)N(C)C3CCCCC3)ccc21	Marburg entry inh 11.2µM, HCMV antiviral -72.5, LASV entry inh inconclusive (no result: HCV inhibitor)
COCc1[nH]nc2c1[C@@H](c1cccc(OC)c1)C(C#N)=C(N)O2	none (no result: HCV inhibitor, HCMV antiviral, LASV entry inh, FMDV inh)
C/C=C/C(=O)Nc1cccc(C2=NOC3(C2)C[C@@H](C(N)=O)N(C(=O)c2cc([N+](=O)[O-])cc([N+](=O)[O-])c2C)C3)c1 (stereo partly drawn)	HCMV antiviral -74 (no result: Marburg entry inh, LASV entry inh)
COc1ccc(C2N3CC4(C)CN2CC(c2ccccc2)(C3)C4=O)cc1 (stereo not drawn)	none (no result: HCV inhibitor)
O=C(CSc1nnc(C2CC2)n1Cc1ccco1)NCC(F)(F)F	none
COc1ccccc1CN(C)CC(=O)Nc1cccc2ccccc12	Marburg entry inh inconclusive, LASV entry inh inconclusive
CN(C)c1ccc(-c2nn3c(-c4ccccc4Cl)nnc3s2)cc1	HCV inhibitor inconclusive, HCMV antiviral -74, LASV entry inh inconclusive
Cc1ccccc1CCNC(=O)c1ccc2c(c1)nc1n2CCCCC1	HCMV antiviral -78, LASV entry inh inconclusive, FMDV inh inconclusive (no result: Marburg entry inh, HCV inhibitor)
Cc1ccc(-c2cc(C(=O)Nc3cc(C)ccc3C)[nH]n2)c(O)c1	Marburg entry inh inconclusive
COc1ccc2c(c1)[C@@]1(OCCC=C[C@@H]1C)C(=O)N2Cc1ccccc1C(F)(F)F	none (no result: HCV inhibitor, HCMV antiviral, LASV entry inh, FMDV inh)
COc1ccc(C2CC(=O)N(Cc3ccc(F)cc3)c3ccccc3S2)cc1OC (stereo not drawn)	FMDV inh 39.8µM (no result: HCV inhibitor, LASV entry inh)
Cn1c(=O)c2sccc2n(Cc2cccc(Br)c2)c1=O	Marburg entry inh inconclusive, HCV inhibitor 11.2µM
CC(C)(C)CNC(=O)c1cccc2c1C(=O)c1ccc(N3CCCC3)cc1S2(=O)=O	none (no result: Marburg entry inh, LASV entry inh)
Cc1noc2ncnc(Sc3ccc(Br)cc3)c12	Marburg entry inh inconclusive, HCV inhibitor 32µM, HCMV antiviral -106, LASV entry inh inconclusive, FMDV inh inconclusive
CN(C)CCCN1c2ccccc2Sc2ccc3ccccc3c21	Marburg entry inh inconclusive, HCV inhibitor inconclusive, LASV entry inh inconclusive, FMDV inh inconclusive
O=C(CSc1ccc(S(=O)(=O)N2CCOCC2)cn1)Nc1ccc(OC(F)F)cc1	none (no result: Marburg entry inh, LASV entry inh)
COc1ccc2c(C)cc(=O)[nH]c2c1	none
Cc1oc(-c2ccccc2NC(=O)C2CCCO2)nc1CNC(=O)c1cc(Cl)ccc1F (stereo not drawn)	none (no result: Marburg entry inh, HCV inhibitor, HCMV antiviral, LASV entry inh)
CC(C)C(=O)Nc1ccc(NC(=O)c2ccccn2)cn1	Marburg entry inh 11µM, LASV entry inh inconclusive
CCOC(=O)c1c(NC(=S)N2CCCCC2)sc2c1CCN(C(=O)OCC)C2	Marburg entry inh inconclusive, HCMV antiviral -97.6
Cc1ccc(C(=O)N2N=C(CC(C)C)CC2(O)C(F)(F)F)o1 (stereo not drawn)	none
Brc1ccc(N/N=C(/N=Nc2nn[nH]n2)c2ccccc2)cc1	HCV inhibitor 5.6µM, HCMV antiviral -100 (no result: Marburg entry inh, LASV entry inh)
CC(C)=CCC12Oc3cc(O)ccc3C1(O)Oc1cc(O)c([C@H]3C=C(C)CC(c4ccc(O)cc4O)[C@H]3C(=O)c3ccc(O)cc3O)c(O)c1C2=O (stereo partly drawn)	HCV inhibitor 12.6µM (no result: Marburg entry inh, HCMV antiviral, LASV entry inh)
O=[N+]([O-])c1ccc(NCc2ccccc2N2CCC(CO)CC2)nc1	none (no result: Marburg entry inh, LASV entry inh)
O=C(NC1CCCCC1NC(=O)c1ccco1)c1ccco1 (stereo not drawn)	none
COc1ccccc1C(CNC(=O)C1CCN(C(=O)Nc2ccccc2)CC1)N1CCCC1 (stereo not drawn)	none
CCOC(=O)c1c(C)c(-c2ccccc2)n(CC(=O)Nc2cc(C)ccc2OC)c1C	none (no result: HCV inhibitor, LASV entry inh)
CNC(=S)N/N=C/c1cccc(OCc2ccccc2F)c1	Marburg entry inh inconclusive, HCV inhibitor inconclusive, LASV entry inh 4µM
COc1cccc(CN2CCN3C=C(C(=O)NC4CCc5ccccc54)OC3=NC2=O)c1 (stereo not drawn)	none (no result: Marburg entry inh, HCV inhibitor, LASV entry inh, FMDV inh)
Cc1ccc2c(c1)C(=O)C(=O)N2Cc1ccc(OCCC(C)C)cc1	HCMV antiviral -95 (no result: HCV inhibitor)
COc1cccc(COC(=O)Cc2ccc(S(=O)(=O)N3CCOCC3)s2)c1OC	none (no result: Marburg entry inh, LASV entry inh)
COCCNc1nc(CSc2ccccc2)nc2sc(C)c(C)c12	HCV inhibitor 25µM, HCMV antiviral -70, LASV entry inh inconclusive
Clc1ccc(OCCCN2CCCCC2)c(Br)c1	Marburg entry inh 15µM, HCV inhibitor inconclusive, LASV entry inh inconclusive
O=C(/C=C/c1ccc(OCCCF)cc1)Nc1ccnc(-c2ccncc2)n1	Marburg entry inh inconclusive, HCV inhibitor inconclusive, HCMV antiviral inconclusive, FMDV inh 22µM
Cc1nc(N2CCN(c3ccccc3)CC2)nc2c1C(=O)CC(c1ccccc1)C2 (stereo not drawn)	none
CC(=O)OC1CCC23CC1(C)CCC2C(C)(C)CC3OC(C)=O (stereo not drawn)	none (no result: Marburg entry inh, HCV inhibitor, HCMV antiviral, LASV entry inh)
N#C/C(=C\c1ccc(-c2ccc([N+](=O)[O-])cc2)o1)C(=O)Nc1nc(-c2cccs2)cs1	HCV inhibitor 10µM (no result: Marburg entry inh, LASV entry inh)
CCOc1ccc(CCNC(=O)C2CSC3(C)CCC(=O)N23)cc1OCC (stereo not drawn)	none
CC(C)(C)NC(=O)NC(=O)COC(=O)c1cccc(NS(=O)(=O)c2ccc(F)c(F)c2)c1	Marburg entry inh inconclusive, LASV entry inh 10µM
COc1ccccc1NC(=O)CSc1c2c(nc3ccccc13)CCC2	FMDV inh inconclusive

Source: PubChem BioAssay
